The record followed here is PubChem BioAssay (NCI).

The panel holds about 83,000 compounds, 20% with a hit somewhere; the sample as a whole holds those more often.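 Negative percent growth values reflect cell death: -40 means 40% of the cells present at the start died, and -100 means all died.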 Values without a mark were called inactive. Activity calls are given as the source filed them. The calls were made as follows: active = growth percent below 10; inactive = the rest.

The test deals with MALME-3M melanoma. Kind of test: NCI-60 one-dose screen, 48 h (100 = growth as untreated, 0 = no growth, -100 = all killed). The following applies: 10 µM unless noted.
As to `C=C(C)[C@@H]1CC[C@]2(C(=O)NCCNCCN)CC[C@]3(C)[C@H](CC[C@@H]4[C@@]5(C)C/C(=C/c6ccncc6)C(=O)C(C)(C)[C@@H]5CC[C@]43C)[C@@H]12`, the growth is 106%.

As for `CS(=O)(=O)C1=CN(CCO)C(=O)N2CCCN=C12`, the growth is 96.2%.

As for `Cc1ccc(Sc2nnc(/N=C3\C(=O)Nc4ccccc43)s2)cc1`, the growth is 102%.

For `CCOc1nc(-c2ccccc2)cc2c(O)c(C(=O)NN)[nH]c(=O)c12`, the growth was 112%.

Regarding `O=C1Nc2ccc(Br)cc2/C1=N/c1n[nH]c(=S)s1`, the growth is 107%.

Consider `CCCCCCCCCCCCCCCC(N)c1ccccc1` (stereo not drawn), for which the growth was 79.5%.

In the case of `CCc1n(Cc2ccc3ccccc3c2)cc[n+]1Cc1ccc2ccccc2c1`, the growth is -21.9% (active).

`Cc1ccc(-c2nc(N3CCNCC3)c3oc(-c4ccccc4)nc3n2)cc1`: the growth was -29.5% (active).

As for `O=C(OCc1ccc2cccc(O)c2n1)N1CCN(C(=O)c2cc3cc(F)ccc3[nH]2)CC1`, the growth was -93.2% (active).

For the molecule `CN1CCN(Cc2ccc(NC(=O)c3cncc(C#Cc4cnc(N)c5ccccc45)c3)cc2C(F)(F)F)CC1`, the growth is -88.6% (active).

In the case of `CO/N=C(/C)c1ccc(NC(=O)CSc2nnc(-c3ccncc3)n2-c2ccccc2)cc1`, the growth is 32.2%.

For `CC(=O)OC[C@]12CCC(C)(C)C[C@H]1[C@@]1(O)[C@H](O)C[C@@H]3[C@@]4(C)CCCNC(C)(C)[C@@H]4CC[C@@]3(C)[C@]1(C)CC2`, the growth is 106%.

For the molecule `COc1cc(-n2cc(-c3cc(O)c(C/C=C(\C)CCC=C(C)C)c(O)c3)nn2)cc2c1O[C@]1(C)CC[C@@H](O)C(C)(C)[C@H]1C2`, the growth was -0.848% (active).
